The source of these data is PubChem BioAssay (Tox21).

Records with an inconclusive call do not appear. Calls of active or inactive are those of the source. Unless noted, calls follow the shape of the full dose curve.

Experiment [1] can be described thus: Nuclear factor erythroid 2-related factor 2/antioxidant responsive element (Nrf2/ARE) small molecule agonists: qHTS cell viability counter screen in human keratinocytes (AID 1919968; active = well fitted curve in the direction sought with a large enough effect in the repeat runs; an effect the other way counts as inactive or inconclusive; also: nearly all actives have a fitted effect of over 55% in size). Summed up:
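Fluorescence read-out from CellTiter-Fluor after 1 h at 37 C. Wells held HaCaT-derived ARE-luciferase reporter cells (1,500/well) treated 23 h with DMSO-dissolved compounds. Run in the same wells as the luciferase agonist read.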
On the technique in general: qHTS replaces the single test concentration by a dilution series.

A short description of experiment [2]: Nuclear factor erythroid 2-related factor 2/antioxidant responsive element (Nrf2/ARE) small molecule agonists: luciferase reporter gene qHTS assay in human keratinocytes (AID 1919969). Also: nearly all actives have a fitted effect of over 35% in size. For orientation: In a reporter assay the amount or activity of a reporter protein is the signal.
Experiment [3] deals with Gonadotropin-releasing hormone receptor (Homo sapiens) (UniProt P30968). In words: Human gonadotropin-releasing hormone receptor (GnRHR) small molecule agonists, calcium flux assay in GnRHR-HEK293 cells (AID 1920063). Also: nearly all actives have a fitted effect of over 35% in size. Summed up: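 Calcium-dye fluorescence, Ex/Em=480/540, recorded every 1 sec over 3 min after compound addition to GnRHR-HEK293 cells. Cells had been seeded 18 hours earlier and dye-loaded for 1 hour at 37 C. Fifteen concentrations, triplicates.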
Sequence of Gonadotropin-releasing hormone receptor (Homo sapiens) (P30968 whole entry, looked up): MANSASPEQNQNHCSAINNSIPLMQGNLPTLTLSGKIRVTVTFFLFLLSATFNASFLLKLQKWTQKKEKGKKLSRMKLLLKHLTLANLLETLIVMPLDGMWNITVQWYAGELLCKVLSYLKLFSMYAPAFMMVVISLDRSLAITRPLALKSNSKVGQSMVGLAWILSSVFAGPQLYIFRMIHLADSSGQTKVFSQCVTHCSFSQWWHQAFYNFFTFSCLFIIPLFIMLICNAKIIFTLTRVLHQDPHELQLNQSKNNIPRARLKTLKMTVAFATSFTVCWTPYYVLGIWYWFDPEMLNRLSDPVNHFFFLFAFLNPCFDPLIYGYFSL
For orientation: Calcium assays in cells follow changes in intracellular calcium, usually with a dye or a luminescent sensor.

Experiment [4] concerns the target KiSS-1 receptor (Homo sapiens) (UniProt Q969F8). Description: Human kisspeptin (KISS1R) small molecule agonists, calcium flux assay in KISS1R-HEK293 cells (AID 1920064; active = well fitted curve in the direction sought with a large enough effect in the repeat runs; an effect the other way counts as inactive or inconclusive). Summed up: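 Calcium flux read-out: kinetic fluorescence at Ex/Em=480/540, 1 s intervals over 3 min, after pin-tool compound addition to dye-loaded KISS1R-HEK293 cells. Fifteen concentrations, triplicates.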

A short description of experiment [5]: G protein-coupled receptor (GPCR) small molecule agonists, calcium flux assay: HEK293 wild type cell line counter screen (AID 1920065). Summed up:
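Agonist mode; 18 h seeding at 37 C, 1 h dye load at 37 C; compounds pinned from DMSO, ATP as positive control; kinetic fluorescence 480/540 nm, 3 min, 1 s reads; 15 concentrations, triplicate.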

Experiment [6] can be described thus: p53 small molecule agonists, cell-based qHTS assay with rat liver microsomes (AID 1963578). Summed up:
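Metabolic activation is supplied by rat liver microsomes with NADPH (each 0.5 mg/mL final). p53RE-bla cells incubate with compound 16 h at 37 C; reporter activity is measured by LiveBLAzer fluorescence.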

Experiment [7] in a line: p53 small molecule agonists, cell-based qHTS assay with human liver microsomes: qHTS cell viability counter screen (AID 1963579). Also: nearly all actives have a fitted effect of over 45% in size. Summed up:
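After the 460/530 nm beta-lactamase read, CellTiter-Glo was added to the same wells and luminescence measured after 30 min at room temperature, giving viability of p53RE-bla cells treated 16 h with compounds plus microsomes and NADPH.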

The nature of experiment [8]: p53 small molecule agonists, cell-based qHTS assay with rat liver microsomes: qHTS cell viability counter screen (AID 1963580). Also: nearly all actives have a fitted effect of over 45% in size. Summed up:
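Luminescent ATP readout (CellTiter-Glo, 30 min at room temperature) reports viability of p53RE-bla HCT-116 cells after 16 h at 37 C with test compounds under metabolic activation by rat liver microsomes and NADPH at 0.5 mg/mL final each.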

Experiment [9] in a line: p53 small molecule agonists, cell-based qHTS assay (AID 1963582; active = well fitted activation curve with a large enough effect in the signal ratio in the repeat runs, not every such curve was filed as active; the % refers to the signal ratio). Summed up: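 Fluorescence intensity read-out of a beta-lactamase reporter under a p53 response element. Cells were exposed to DMSO-dissolved compounds for 16 h at 37 C, then developed with FRET substrate for 2 h at RT.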
The target in experiment [10] is 5-hydroxytryptamine receptor 2A (Homo sapiens) (UniProt P28223). In words: 5-hydroxytryptamine receptor 2A (HTR2A) small molecule antagonists, cell-based qHTS assay (AID 1963586). Also: nearly all actives have a fitted effect of over 45% in size. Also: potency is read from the fitted curve at half-maximal effect. Put shortly: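 CHO cells stably expressing human HTR2A were plated for 18 h at 37 C, then loaded with calcium dye for 1 h. Compounds were preincubated 5 min at room temperature before DOI (4 nM solution) was added. Kinetic fluorescence was read for 3 min.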
Sequence of 5-hydroxytryptamine receptor 2A (Homo sapiens) (P28223 whole entry, looked up): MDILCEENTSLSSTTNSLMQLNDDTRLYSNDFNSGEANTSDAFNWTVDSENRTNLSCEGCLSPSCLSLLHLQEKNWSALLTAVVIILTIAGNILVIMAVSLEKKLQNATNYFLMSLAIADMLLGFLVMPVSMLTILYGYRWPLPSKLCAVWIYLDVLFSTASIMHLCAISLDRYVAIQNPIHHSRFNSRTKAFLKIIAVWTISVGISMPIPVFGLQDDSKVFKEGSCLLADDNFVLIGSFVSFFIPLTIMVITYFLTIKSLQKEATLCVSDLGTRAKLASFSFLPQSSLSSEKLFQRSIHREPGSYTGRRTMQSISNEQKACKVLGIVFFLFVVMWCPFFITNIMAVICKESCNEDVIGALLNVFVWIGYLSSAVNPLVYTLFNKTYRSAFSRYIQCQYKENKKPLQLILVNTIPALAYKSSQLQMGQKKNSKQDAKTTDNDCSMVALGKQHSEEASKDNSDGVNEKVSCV

Experiment [11] has the same target. In words: 5-hydroxytryptamine receptor 2A (HTR2A) small molecule agonists, cell-based qHTS assay (AID 1963587). Also: nearly all actives have a fitted effect of over 30% in size. Put shortly: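 HTR2A-CHO cells, plated 18 h at 37 C/5% CO2, dye-loaded 1 h at 37 C; compounds in DMSO added by pin tool (agonist mode). Intracellular calcium flux read as kinetic fluorescence on FDSS over 2 min at 1 s intervals.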
Experiment [12] concerns the target Muscarinic acetylcholine receptor M1 (Homo sapiens) (UniProt P11229). In words: Cholinergic receptor muscarinic 1 (CHRM1) small molecule antagonists, cell-based qHTS assay (AID 1963588). Also: nearly all actives have a fitted effect of over 40% in size. Summed up:
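Compounds were tested at 15 concentrations in three independent runs. Dye-loaded CHRM1-CHO cells were exposed 5 min at room temperature before stimulation by acetylcholine added at 50nM. Intracellular calcium was read kinetically on FDSS for 3 min.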

Experiment [13] has the same target. Description: Cholinergic receptor muscarinic 1 (CHRM1) small molecule agonists, cell-based qHTS assay (AID 1963589). Also: nearly all actives have a fitted effect of over 35% in size. Put shortly:
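Calcium flux read-out: kinetic fluorescence at 1 sec intervals after pin-tool compound addition to dye-loaded CHRM1-CHO cells (human M1). Agonist mode; 15 concentrations tested in triplicate independent runs.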

Experiment [14] is described as follows: cAMP Responsive Elements (CRE) small molecule agonists, cell-based qHTS assay (AID 1963590). Summed up: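 Beta-lactamase reporter readout: LiveBLAzer B/G FRET substrate, 2 h at room temperature, added after 3 h compound treatment of CRE-bla HEK 293T cells at 37 C/5% CO2.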
Experiment [15] in a line: cAMP Responsive Elements (CRE) small molecule antagonists, cell-based qHTS assay (AID 1963591; active = well fitted inhibition curve with a large enough effect in the signal ratio in the repeat runs, not every such curve was filed as active; the % refers to the signal ratio). Summed up: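 HEK293T CRE-bla; 18 h preincubation; compound pin-transfer; NKH477 0.25 uM final, 3 h, 37 C; LiveBLAzer FRET substrate 2 h RT.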
In experiment [16] the target is Beta-2 adrenergic receptor (Homo sapiens) (UniProt P07550). In words: Adrenergic beta2 receptor (ADRB2) small molecule antagonists, cell-based qHTS assay (AID 1963592). Also: series mostly up to about 92 µM; nearly all actives have a fitted effect of over 50% in size. Put shortly:
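Assay format: CHO-ADRB2 cells, 18-20hr seeding at 37C/5% CO2, then compound plus 1nM isoproterenol agonist mix for 0.5hr RT. Homogeneous time-resolved fluorescence cAMP detection after 1hr, expressed as 665/615 nm ratio.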

Experiment [17] addresses D(2) dopamine receptor (Homo sapiens) (UniProt P14416). In words: Dopamine D2 receptor (DRD2) small molecule agonists, cell-based qHTS assay (AID 1963594). Also: nearly all actives have a fitted effect of over 35% in size. Summed up:
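HEK293 cells stably expressing DRD2 were cultured 24 h at 37 C, then given Ro20-1724 (0.1 mM final) and compounds for 10 min at room temperature. NKH477 (200nM) was then added for 30 min. cAMP was read by HTRF.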

The target is the same in experiment [18]. In words: Dopamine D2 receptor (DRD2) small molecule antagonists, cell-based qHTS assay (AID 1963595; active = well fitted inhibition curve with a large enough effect in the signal ratio in the repeat runs, with a control signal flat; the % refers to the signal ratio). Put shortly:
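In this cell-based antagonist screen, compounds act for 10 min at room temperature before a 30 min challenge with 12 nM quinpirole and 200 nM NKH477. cAMP is quantified by HTRF competition in DRD2-HEK293 cells containing 0.1 mM Ro20-1724.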

The target of experiment [19] is Beta-2 adrenergic receptor (Homo sapiens) (UniProt P07550). Description: Adrenergic beta2 receptor (ADRB2) small molecule agonists, cell-based qHTS assay (AID 1963593).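 Also: CHO cells stably overexpressing human ADRB2.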 Summed up:
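CHO cells stably over-expressing ADRB2 were plated overnight at 37C, then dosed with compounds plus a stimulation mix containing 100uM IBMX and 25uM Ro-20-1724 for 0.5hr at room temperature. cAMP was measured by HTRF competition, 1hr.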

Experiment [20] is described as follows: p53 small molecule agonists, cell-based qHTS assay: qHTS cell viability counter screen (AID 1963581). Also: nearly all actives have a fitted effect of over 45% in size. Put shortly: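 Cytotoxicity read-out: ATP-based luminescence (CellTiter-Glo, 30 min RT) measured in the same wells as the p53 reporter assay, HCT-116 p53RE-bla cells, 16 h compound exposure at 37 C.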

Sequence of Muscarinic acetylcholine receptor M1 (Homo sapiens) (P11229 whole entry, looked up): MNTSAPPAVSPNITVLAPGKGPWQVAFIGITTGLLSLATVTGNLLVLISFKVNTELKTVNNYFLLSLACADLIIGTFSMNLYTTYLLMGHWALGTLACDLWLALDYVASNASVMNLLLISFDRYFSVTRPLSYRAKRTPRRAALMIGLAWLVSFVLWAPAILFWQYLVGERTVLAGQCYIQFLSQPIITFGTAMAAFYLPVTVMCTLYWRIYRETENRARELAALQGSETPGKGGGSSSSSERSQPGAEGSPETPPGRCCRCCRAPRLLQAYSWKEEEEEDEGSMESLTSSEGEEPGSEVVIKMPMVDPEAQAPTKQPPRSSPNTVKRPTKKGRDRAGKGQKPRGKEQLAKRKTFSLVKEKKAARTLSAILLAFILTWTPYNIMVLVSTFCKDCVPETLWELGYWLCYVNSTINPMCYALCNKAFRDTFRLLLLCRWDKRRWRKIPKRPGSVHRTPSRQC
Sequence of Beta-2 adrenergic receptor (Homo sapiens) (P07550 whole entry, looked up): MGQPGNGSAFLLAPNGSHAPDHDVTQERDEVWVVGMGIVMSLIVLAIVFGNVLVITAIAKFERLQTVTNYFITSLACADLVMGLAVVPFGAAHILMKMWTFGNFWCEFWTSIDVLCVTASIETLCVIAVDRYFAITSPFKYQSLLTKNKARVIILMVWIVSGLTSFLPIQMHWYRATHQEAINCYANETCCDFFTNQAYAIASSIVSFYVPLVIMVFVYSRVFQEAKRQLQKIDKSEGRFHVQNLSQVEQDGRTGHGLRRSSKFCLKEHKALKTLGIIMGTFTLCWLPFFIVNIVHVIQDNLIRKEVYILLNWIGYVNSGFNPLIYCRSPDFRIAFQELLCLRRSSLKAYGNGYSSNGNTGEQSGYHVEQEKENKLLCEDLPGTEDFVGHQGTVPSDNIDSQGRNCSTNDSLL
Sequence of D(2) dopamine receptor (Homo sapiens) (P14416 whole entry, looked up): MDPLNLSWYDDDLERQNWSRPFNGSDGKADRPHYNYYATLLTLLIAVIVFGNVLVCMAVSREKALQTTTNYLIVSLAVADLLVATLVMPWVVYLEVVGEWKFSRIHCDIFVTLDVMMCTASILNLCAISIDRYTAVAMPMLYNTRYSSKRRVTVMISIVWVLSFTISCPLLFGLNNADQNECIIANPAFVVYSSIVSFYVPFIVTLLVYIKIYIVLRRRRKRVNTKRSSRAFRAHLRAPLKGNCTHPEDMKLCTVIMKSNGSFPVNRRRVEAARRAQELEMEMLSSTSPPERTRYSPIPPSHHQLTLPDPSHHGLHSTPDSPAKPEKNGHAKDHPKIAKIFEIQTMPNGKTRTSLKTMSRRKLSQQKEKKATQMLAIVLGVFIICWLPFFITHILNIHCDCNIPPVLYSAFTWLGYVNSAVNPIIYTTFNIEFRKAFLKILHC
Sequence of KiSS-1 receptor (Homo sapiens) (Q969F8 whole entry, looked up): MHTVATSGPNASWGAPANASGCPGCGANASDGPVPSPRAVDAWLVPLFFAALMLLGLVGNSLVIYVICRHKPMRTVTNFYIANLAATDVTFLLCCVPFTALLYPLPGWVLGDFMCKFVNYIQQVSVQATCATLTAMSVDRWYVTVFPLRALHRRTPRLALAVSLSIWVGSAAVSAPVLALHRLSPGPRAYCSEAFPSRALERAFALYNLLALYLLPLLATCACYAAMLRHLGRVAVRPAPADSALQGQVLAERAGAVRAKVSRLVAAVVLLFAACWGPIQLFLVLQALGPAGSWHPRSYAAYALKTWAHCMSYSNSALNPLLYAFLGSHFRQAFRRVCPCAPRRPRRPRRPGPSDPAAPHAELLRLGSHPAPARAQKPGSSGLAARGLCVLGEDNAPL

As for `O=C1C=CCCC1`, the Potency result in experiment [1], in [2], in [3], in experiment [6], in [7] and in experiment [8] was “inactive” throughout. Moreover, the Potency result in [9], in experiment [10], in experiment [11], in [12], in experiment [13] and in experiment [14] was “inactive” throughout. The Potency entry in experiment [15], in experiment [16], in [17] and in [18] was “inactive” in each case. For the same molecule, the outcome in [4] and in experiment [5] was inactive.
`CN1CN(C)CN(C)C1`: the Potency result in experiment [1], in experiment [2], in [3], in [6], in experiment [7] and in experiment [8] was “inactive” in each case. The Potency result in experiment [10], in experiment [11], in experiment [13], in [14], in experiment [15] and in [16] was “inactive” throughout. Moreover, the Potency entry in experiment [19], in experiment [17] and in [18] was “inactive” throughout. Besides, the result in experiment [4] and in [5] was inactive.
Turning to `CC(C)C[C@@H]1[C@H](c2ccccc2)OC(=O)N1CCCN1CCCCCC1`, the Potency result in experiment [1], in [2], in [3], in experiment [6], in experiment [7] and in experiment [8] was “inactive” throughout. The Potency entry in [20], in experiment [11], in experiment [12], in [13], in [15] and in experiment [16] was “inactive” in each case. Besides, the Potency result in experiment [17] and in experiment [18] was “inactive” throughout. The result in experiment [4] and in experiment [5] was inactive. Also, the Potency in [10] was 2590 nM (active).
With `CCCCN(C)C`, the Potency result in [1], in [2], in [3], in experiment [6], in [7] and in [8] was “inactive” in each case. The Potency result in experiment [20], in experiment [10], in [11], in experiment [14], in experiment [19] and in experiment [17] was “inactive” throughout. The Potency entry in experiment [18] is “inactive”. For the same molecule, the result in experiment [4] and in experiment [5] was inactive.
With `N#C[C@@H]1CC(F)(F)CN1C(=O)CNC1CC2CCC(C1)N2c1ncccn1` (stereo not given in full), the Potency result in experiment [1], in experiment [2], in experiment [3], in experiment [6], in experiment [7] and in experiment [8] was “inactive” throughout. Moreover, the Potency result in experiment [20], in experiment [10], in experiment [11], in experiment [13], in experiment [14] and in [15] was “inactive” in each case. For the same molecule, the Potency result in [16], in [19], in experiment [17] and in [18] was “inactive” each time. The outcome in experiment [4] and in experiment [5] was inactive.
In the case of `CCc1cccc(CC)c1`, the Potency entry in [1], in experiment [2], in experiment [3], in [6], in [7] and in experiment [8] was “inactive” each time. In addition, the Potency entry in [20], in experiment [10], in [11], in [13], in [14] and in experiment [15] was “inactive” throughout. In addition, the Potency entry in experiment [16], in [19], in [17] and in experiment [18] was “inactive” each time. For the same molecule, the result in [4] and in [5] was inactive.
Consider `CCC(C(=O)OCCN(CC)CC)c1ccccc1` (stereo not given), for which the Potency result in experiment [1], in [2], in experiment [3], in experiment [6], in [7] and in experiment [8] was “inactive” in each case. Besides, the Potency result in [9], in [10], in [11], in experiment [14], in experiment [15] and in experiment [16] was “inactive” each time. Besides, the Potency result in experiment [19], in experiment [17] and in [18] was “inactive” in each case. Further, the result in experiment [4] and in experiment [5] was inactive.
